Reference: PubChem BioAssay (Tox21)
Results filed as inconclusive are left out. Entries that show only a call come without a potency. Values without a mark were called inactive. The source made the active and inactive calls. Unless noted, calls follow the shape of the full dose curve.

Key:
[1] = qHTS assay to identify small molecule agonists of the vitamin D receptor (VDR) signaling pathway - cell viability counter screen (AID 743224; active = well fitted curve in the direction sought with a large enough effect in the repeat runs; an effect the other way counts as inactive or inconclusive; also: series mostly up to about 63 µM; nearly all actives have a fitted effect of over 50% in size)
How it was run: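 Counter screen for cytotoxicity: VDR-bla cells at 2,000 cells/well, 16 h compound exposure, then CellTiter-Glo luminescence after the beta-lactamase measurement.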

[2] = qHTS assay to identify small molecule antagonists of the vitamin D receptor (VDR) signaling pathway - cell viability counter screen (AID 743225; active = well fitted curve in the direction sought with a large enough effect in the repeat runs; an effect the other way counts as inactive or inconclusive; also: nearly all actives have a fitted effect of over 50% in size)
How it was run: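 VDR-bla HEK 293T cells, 4 h pre-incubation at 37C, then compound plus 1-alpha,25-dihydroxyvitamin D3 (3 nM final) for 16 h. After the beta-lactamase FRET read, CellTiter-Glo was added to the same wells; luminescence after 30 min at room temperature.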

[3] = qHTS assay to identify small molecule agonists of the NFkB signaling pathway (AID 1159509; active = well fitted curve in the direction sought with a large enough effect in the signal ratio in the repeat runs, not every such curve was filed as active; the % refers to the signal ratio; also: series mostly up to about 61 µM)
How it was run: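 Beta-lactamase reporter assay run in quantitative high-throughput format on an NF-kB-responsive ME-180 line, with 5 hr compound treatment and a FRET-based blue/green fluorescence readout.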

[4] = qHTS assay to identify small molecule agonists of the NFkB signaling pathway - cell viability counter screen (AID 1159515); also: series mostly up to about 61 µM; nearly all actives have a fitted effect of over 55% in size
How it was run: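 Counter screen run alongside the NFkB-bla agonist assay: ME-180 reporter cells exposed to compounds for 5 hr, then lysed with CellTiter-Glo in the same wells. Luminescence, read after 30 min, reflects viable cells.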

[5] = qHTS assay to identify small molecule agonists of the endoplasmic reticulum stress response signaling pathway - cell viability counter screen (AID 1159517); also: series mostly up to about 61 µM; nearly all actives have a fitted effect of over 50% in size
How it was run: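 Cytotoxicity of test compounds toward ESRE-bla HeLa cells was assessed after 5 hr exposure. The luminescent CellTiter-Glo signal was measured 30 min after reagent addition.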

[6] = qHTS assay to identify small molecule antagonists of the retinoid-related orphan receptor gamma (ROR-gamma) signaling pathway - cell viability counter screen (AID 1159520; active = well fitted curve in the direction sought with a large enough effect in the repeat runs; an effect the other way counts as inactive or inconclusive; also: nearly all actives have a fitted effect of over 50% in size)
How it was run: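 Tet-on ROR gamma CHO cells (1,000/well) were plated 4 hr, given compounds in DMSO for 2 hr at 37 C, then induced with 1 uM final doxycycline for 16 hr. Viability was read as ATP by CellTiter-Glo luminescence after 30 min.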

[7] = qHTS assay to identify small molecule agonists of the AP-1 signaling pathway - cell viability counter screen (AID 1159525); also: nearly all actives have a fitted effect of over 55% in size
How it was run: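 Each titration point was normalised to DMSO and tetra n-octyl ammonium bromide controls. The read was Cell Titer Glo luminescence after 30 min at RT, following 5 h compound exposure of ME-180 AP-1-bla cells at 37 °C.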

[8] = qHTS assay to identify small molecule agonists of the AP-1 signaling pathway (AID 1159526)
[9] = qHTS assay to identify small molecule agonists of the endoplasmic reticulum stress response signaling pathway (AID 1159516; active = well fitted activation curve with a large enough effect in the signal ratio in the repeat runs, not every such curve was filed as active; the % refers to the signal ratio)
How it was run: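 For this screen, HeLa cells stably carrying beta-lactamase under the ER stress response element received test compounds, positive controls or DMSO for 5 hr at 37 C; B/G FRET substrate was then added and dual-wavelength emission recorded.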

[10] = target: Nuclear receptor ROR-gamma (Homo sapiens) (UniProt P51449); assay: qHTS assay to identify small molecule antagonists of the retinoid-related orphan receptor gamma (ROR-gamma) signaling pathway (AID 1159521; active = well fitted curve in the direction sought with a large enough effect in the repeat runs; an effect the other way counts as inactive or inconclusive; also: nearly all actives have a fitted effect of over 50% in size; also: potency is read from the fitted curve at half-maximal effect)
How it was run: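 Tet-on RORγ CHO cells carrying a ROR response element–luciferase reporter were pretreated with compounds for 2 h, then induced with 1 uM (final) doxycycline hyclate for 16 h at 37 C. Antagonism was read as decreased ONE-Glo luminescence.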

SMILES | Potency [1] | Potency [2] | outcome [3] | outcome [4] | outcome [5] | Potency [6] | outcome [7] | outcome [8] | outcome [9] | Potency [10] | activity, negative = cytotoxicity [6] | viability change, negative = cytotoxic [7] | activation [8]
CO[Si](C)(OC)OC | inactive | inactive | inactive | inactive | inactive | inactive | inactive | inactive |  |  |  |  | 
C=CC(C)(C)CC(=O)OC | inactive | inactive | inactive | inactive |  |  | inactive | inactive | inactive |  |  |  | 
CC(=O)Nc1ccccc1C |  |  | inactive | inactive |  | inactive | inactive | inactive |  |  |  |  | 
COC(=O)c1cc(Cl)ccc1NS(=O)(=O)C(F)(F)F | inactive | inactive | inactive | inactive |  |  | inactive | inactive | inactive | inactive |  |  | 
CCCCCCCCCOC(C)=O | inactive | inactive | inactive | inactive | inactive | inactive |  | inactive |  |  |  |  | 
CC(=O)Nc1ccc(N)cc1 | inactive | inactive | inactive | inactive | inactive | inactive | inactive | inactive |  |  |  |  | 
Nc1nccs1 | inactive | inactive | inactive | inactive | inactive | inactive |  | inactive |  |  |  |  | 
CC(C)OCC1CO1 (stereo not given) | inactive | inactive | inactive | inactive | inactive | inactive | inactive | inactive |  |  |  |  | 
C[N+]1(C)CCC(=C(c2ccccc2)c2ccccc2)CC1 | inactive | inactive | inactive | inactive |  | inactive | inactive | inactive |  | inactive |  |  | 
CCc1nn(CCCN2CCN(c3cccc(Cl)c3)CC2)c(=O)n1CCOc1ccccc1 | inactive |  | inactive | inactive | inactive |  | inactive | inactive |  | 18.8 µM (active) |  |  | 
C(=C\c1ccccc1)/CN1CCN(C(c2ccccc2)c2ccccc2)CC1 |  | inactive | inactive | inactive |  |  | inactive |  | inactive |  |  |  | 
C[C@@H]1C[C@H]2[C@@H]3CCC4=CC(=O)C=C[C@]4(C)[C@@]3(F)[C@@H](O)C[C@]2(C)[C@@]1(O)C(=O)CO |  |  | inactive | inactive | inactive | inactive | inactive | inactive |  |  |  |  | 
O=C(Nc1ccc([N+](=O)[O-])cc1)Nc1ccc([N+](=O)[O-])cc1 |  | inactive | inactive | inactive |  |  | inactive | inactive | inactive | 2.37 µM (active) |  |  | 
CCc1c2c(nc3ccc(OC(=O)N4CCC(N5CCCCC5)CC4)cc13)-c1cc3c(c(=O)n1C2)COC(=O)[C@]3(O)CC |  |  | inactive | inactive | inactive | inactive | inactive |  |  |  |  |  | 
CC(=O)Oc1ccc(C(=C2CCCCC2)c2ccc(OC(C)=O)cc2)cc1 |  | inactive | inactive | inactive | inactive | inactive | inactive | inactive |  |  |  |  | 
O=C(C(=O)c1ccccc1)c1ccccc1 | inactive | inactive | inactive | inactive | inactive | inactive | inactive | inactive |  |  |  |  | 
CN1CCN(c2c(F)cc3c(=O)c(C(=O)O)cn4c3c2OCN4C)CC1 | inactive | inactive | inactive | inactive | inactive |  |  |  |  |  | 0.283% [at 19 µM] | 12.5% [at 15.8 µM] | 4.3% [at 15.8 µM]
N#C[C@@H]1C[C@@H]2C[C@@H]2N1C(=O)[C@@H](N)C12CC3CC(CC(O)(C3)C1)C2 | inactive | inactive | inactive | inactive | inactive | inactive | inactive | inactive |  |  |  |  | 
O=C1NCCN1 | inactive | inactive | inactive | inactive | inactive | inactive | inactive | inactive |  |  |  |  | 
